# Screening results from PubChem.
# HepG2 viability: kills HepG2 cells in TGF-b inhibitor counter-screen | 410,000 compounds, 0.76% hits | HepG2 CAGA-GFP viability, ATP luminescence, 18 h | Potency, µM (titrated, usually from 46.1 µM), for the others: at the highest dose activity change, negative = cytotoxicity, hits mostly cytotoxic
#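 HepG2 CAGA-GFP cells (1000/well, DMEM with 1% FBS) received compound, then TGF-beta at 500 pg/mL final, and were incubated 18 hours at 37 degrees C. Viability was read by CellTiter-Glo luminescence. Media-only wells were set as complete cell-killing and DMSO as no toxicity.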
# Nrf2 block: blocks Nrf2 signaling | Potency, µM (doses to about 46 µM), for the others: at the top dose activity change, negative = inhibition, most hits filed as inhibitors | A549 ARE-Fluc reporter, luciferase luminescence, 18-24 h | AID 504444 | 360,000 compounds, 2.1% hits; note: % is set by controls: 0 for no effect and ±100 for the full control effect; nearly all actives have a fitted effect of over 60% in size
#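 Nrf2 activity is the BugLite luminescence, read 15 min after reagent at room temperature, following CellTiter-Fluor cytotoxicity readout (30 min, 37C). Compound titrations were applied for 18-24 h to 5000 A549 ARE_Fluc cells/well in 5% FBS OPTI-MEM.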
# Nrf2 ARE act: activators of Nrf2 (ARE) signaling; Potency, µM (top dose mostly 46.1 µM), for inactives: at the highest dose activation, usual class: activators; AREc32 ARE-luciferase reporter (MCF7-derived line), luminescence, 24 h; 410,000 compounds, 0.31% hits; note: % of control where 0% means no effect; nearly all actives have a fitted effect of over 65% in size
#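 AREc32 cells carrying an ARE-driven firefly luciferase reporter were seeded at 1000 cells/well in OPTI-MEM with 5% FBS, then exposed to compound for 24 hr at 37 deg C. Luminescence was read with Steady-Glo after 30 min at RT.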
# A549 tox: A549 cytotoxicity, counter-screen for Nrf2 inhibitors. A549 ARE-Fluc cells, CellTiter-Fluor viability, 18-24 h. Potency, µM (doses to about 46 µM), for inactives: at the highest dose activity change, negative = cytotoxicity, actives largely listed as inhibitors. 390,000 compounds, 0.16% hits; note: % is set by controls: 0 for no effect and ±100 for the full control effect
#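 A549 ARE_Fluc cells in 5% FBS OPTI-MEM were exposed to compounds in concentration-response for 18-24 h at 37 deg C. Viability was read by CellTiter-Fluor fluorescence (Ex 405/Em 525) after 30 min, before the luciferase read.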
# TGFb inhibitor: TGF-b pathway inhibition | HepG2 CAGA-GFP TGF-b/SMAD3 reporter, GFP fluorescence, 18 h; TGF-beta stimulated, 500 pg/mL final | 410,000 compounds, 1.2% hits | Potency, µM (doses to about 46.1 µM), inactives show top-dose activity, negative = inhibition, actives largely listed as inhibitors; note: % is set by controls: 0 for no effect and ±100 for the full control effect; nearly all actives have a fitted effect of over 65% in size
#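 HEPG2 CAGA-GFP reporter cells (1000/well, DMEM with 1% FBS) received compounds, then recombinant TGF-beta at 500 pg/mL final for 18 hours at 37 degrees C. Per-cell GFP summed per well was normalised to unstimulated and stimulated DMSO controls before curve fitting.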
# An asterisk follows results filed as active; ? = inconclusive; · = no result given; ! = a repeat was not active; [ ] = dose if it differs, or a comment. Compounds with a hit are over-represented: about 3.6% of the library has one in this group of screens. Calls come from the whole dose curve; as a rule, active = well fitted curve in the direction sought with a large enough effect; inconclusive = small, poorly fitted or top-dose-only effect, or another doubt; inactive = no such curve, though single readings can be large; an effect the other way counts as inactive or inconclusive. Potency is the fitted concentration of half-maximal effect.
SMILES,HepG2 viability,Nrf2 block,Nrf2 ARE act,A549 tox,TGFb inhibitor
O=C(Nc1cccc(Cl)c1Cl)C1CC(=O)N(c2ccc(Br)cc2)C1 (centres undefined),-52%,7.3µM*,-1%,-12%[1.84 µM],-9%
CCc1nc2c(OCc3ccc(Cl)cc3)cccn2c1N(C=O)Cc1ccc(OC)cc1,-2%,·,2%,·,-19%
COc1ccc(CN(C)CC(O)COC(c2ccc(OC)cc2)c2ccc(OC)cc2)cc1 (centres undefined),22µM*,?,6%,0%,?
CCOc1ccc(N(C)S(=O)(=O)c2cc(-c3cc(C)no3)ccc2OC)cc1,-19%,?,0%,0%,-30%
COc1cc(C(=O)NC(=S)Nc2ccccc2N2CCCC2)cc(OC)c1OC,-20%,18µM*,6%,-16%,-28%
COc1ccc(CCNCC(O)COc2cccc(Br)c2)cc1 (centres undefined),13µM*,?,2%,7%,-37%
Cc1ccccc1NC(=O)COC(=O)c1ccc(S(C)(=O)=O)c([N+](=O)[O-])c1,10µM*!,?,-3%,?,7.9µM*
COc1ccc(-c2oc3ccc(N4CCOCC4)cc3c2C#CCO)cc1,-47%,18µM*,-1%,-9%,15%
O=C(CCOc1ccccc1)N(Cc1cccnc1)c1nc2c(Cl)cccc2s1,13µM*,·,31%,14%,?
N#CC1=C(N)Oc2n[nH]c(-c3ccc(F)cc3)c2C1c1cccc(OC(=O)N2CCOCC2)c1 (centres undefined),2%,-5%,4%,-7%,-22%
CCC(C)[C@@H](N)C(=O)N/N=C/c1cccc2nccnc12 (some centres undefined),-5%,4%,0%,0%,24%
COc1ccc(CNc2ccc3c(c2)ncn3-c2ccccc2OC)cc1,-27%,18µM*,4%,-30%,-22%
COc1ccccc1/C=C/C=N/NC(=O)Cc1cccn1C,5%,-5%,6%,4%,14%
O=C(Cc1cccs1)N/N=C/c1ccccn1,-4%,24%,-1%,0%,5%
Cc1cc2occ(CC(=O)NC3(C)CCS(=O)(=O)C3)c2cc1C (centres undefined),-34%,0%,0%,8%,-7%
CCCCc1c(C)nc2c(-c3ccc(Cl)cc3)c(C)[nH]n2c1=O,-31%,5.8µM*,0%,-6%,?
CCc1ccc(C2=C(C)C(N3CCC(C(=O)NCc4ccccc4)CC3)=NS2(=O)=O)cc1,-1%,-10%,4%,-2%,-2%
CCNC(=O)c1c(NC(=O)c2nc(SCC)ncc2Cl)sc2c1CCCC2,11%,·,·,·,10%
Cc1ccc2cccc(OCC(=O)NCCC3=CCCCC3)c2n1,-17%,10%,3%,0%,-5%
CCN(CC)CCNC(=O)CSc1c2c(nc3cc(Cl)ccc13)CCCC2,-79%,17%,-5%,-8%,18µM*
CNC(=S)/N=C/NOCc1ccc(Cl)cc1Cl,-13%,?,0%,1%,14µM*
CCCCc1ccc(S(=O)(=O)NC2CCS(=O)(=O)C2)cc1 (centres undefined),-26%,18µM*,2%,-2%,-26%
CCc1ccc(S(=O)(=O)c2nnn(-c3ccc(F)cc3)c2N)cc1,-11%,13µM*,-1%,-4%,?
CCN1CCN(Cc2ccc(NC(=O)c3ccc(C)c(NC(=O)c4ccno4)c3)cc2C(F)(F)F)CC1,-51%,-7%,0%,7%,0%
O=C(NNC(=O)c1ccccc1Cl)c1ccccc1Cl,20%,4%,0%,-9%,-1%
SMILES,HepG2 viability,Nrf2 block,Nrf2 ARE act,A549 tox,TGFb inhibitor
Cc1ccc2ncc(C)c(C)c2c1,2%,·,·,·,-3%
COc1ccc(S(=O)(=O)NCC(c2ccc3c(c2)OCO3)N2CCN(C)CC2)cc1OC (centres undefined),-2%,4%,-1%,?,6%
COCCOC(=O)C1=C(C)NC(=O)NC1c1cn(-c2ccccc2)nc1-c1cccs1 (centres undefined),5%,4%,4%,-5%,15%
O=Cc1ccc(O)c2ncccc12,4.5µM*,?,?,0%,4µM*
Cc1ccccc1Nc1cc2ccccc2c(=O)[nH]1,11µM*,?,-1%,16µM*,4.5µM*
Cc1ccc(C(=O)c2ccc([N+](=O)[O-])cc2)cc1,-7%,-8%,0%,3%,-10%
